Active and inactive are the calls of the source.
Experiments:
[1] = optical density shifts of acrAB sulA E. coli – strain DRC41, OD650, 48 h, E. coli filamentation inducer project, primary screen (AID 1152); settings: higher = more signal, called active from +8 up or from −8 down;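 further: E. coli MC1000 strain DRC41 lacking acrAB efflux pump and sulA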
[2] = probe aLefty1 binding on compound microarray – biochemical, small-molecule microarray, 635/667 nm fluorescence, primary screen (AID 1153); settings: higher = more signal;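 further: score merges spot fluorescence with signal-to-noise ratio from the scanned slide images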
[3] = plasmodial surface anion channel blockers, osmotic lysis – cell-based, P. falciparum Indochina, OD700, 1 h, primary screen (AID 1154); settings: P. falciparum Indochina infected RBC osmotic lysis, higher = more signal, called active from +8 up or from −8 down
[4] = plasmodial surface anion channel blockers, osmotic lysis – cell-based, P. falciparum Indochina, OD700, 2 h, primary screen (AID 1155);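 further: lysis reports solute entry through the parasite surface anion channel PSAC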; settings: P. falciparum Indochina infected erythrocytes, higher = more signal, called active from +8 up or from −8 down
[5] = changes in parasitized red cell lysis, either direction – P. falciparum Indochina, OD700, 3 h, PSAC antagonist project, primary screen (AID 1156); settings: P. falciparum-infected erythrocytes, osmotic lysis, higher = more signal, called active from +8 up or from −8 down
[6] = plasmodial surface anion channel blockers, osmotic lysis – cell-based, P. falciparum Indochina, OD700, 18 h, primary screen (AID 1157); settings: P. falciparum Indochina infected erythrocytes, osmotic lysis OD700, 18 h; higher = more signal, called active from +8 up or from −8 down
[7] = S6 kinase pathway phospho-S6 level changes – cell-based, A549, cytoblot, luminescence, serum-stimulated, primary screen (AID 1158); settings: 5 h, higher = more signal;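 further: serum-stimulated A549 lung adenocarcinoma cells; signal is phosphorylated S6 detected by cytoblot immunostaining with HRP secondary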
[8] = target: NADPH oxidase 2 (Homo sapiens) (UniProt P04839); test: compounds shifting NOX2 Amplex Red fluorescence – cell-based, HEK293-NOX2, PMA-stimulated, NOX inhibitor project, primary screen (AID 1159); settings: 45 min, higher = more signal, called active from +8 up or from −8 down; further: test concentration not given here
Sequence of NADPH oxidase 2 (Homo sapiens) (P04839 whole entry, looked up): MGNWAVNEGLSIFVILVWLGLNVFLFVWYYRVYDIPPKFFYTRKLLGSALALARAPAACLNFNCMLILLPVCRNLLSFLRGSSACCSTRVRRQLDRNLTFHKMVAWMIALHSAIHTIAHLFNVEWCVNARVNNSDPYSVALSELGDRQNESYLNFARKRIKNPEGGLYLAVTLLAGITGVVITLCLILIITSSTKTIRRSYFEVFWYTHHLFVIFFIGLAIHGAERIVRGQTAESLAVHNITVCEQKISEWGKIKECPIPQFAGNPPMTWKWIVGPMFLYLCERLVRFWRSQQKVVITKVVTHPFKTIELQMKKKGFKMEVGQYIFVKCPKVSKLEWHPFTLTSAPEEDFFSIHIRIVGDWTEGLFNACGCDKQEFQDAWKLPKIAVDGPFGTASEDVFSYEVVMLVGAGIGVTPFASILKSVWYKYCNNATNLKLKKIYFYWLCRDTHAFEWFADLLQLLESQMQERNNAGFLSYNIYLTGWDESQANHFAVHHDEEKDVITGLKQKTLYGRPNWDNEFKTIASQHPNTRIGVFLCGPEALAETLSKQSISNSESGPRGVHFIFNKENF

[9] = target: NADPH oxidase 4 (Homo sapiens) (UniProt Q9NPH5); test: compounds shifting NOX4 Amplex Red fluorescence – cell-based, HEK293-NOX4, tetracycline-induced, NOX inhibitor project, primary screen (AID 1160); settings: HEK293-NOX4, Amplex Red H2O2 fluorescence, 45 min; higher = more signal, called active from +8 up or from −8 down
Sequence of NADPH oxidase 4 (Homo sapiens) (Q9NPH5 whole entry, looked up): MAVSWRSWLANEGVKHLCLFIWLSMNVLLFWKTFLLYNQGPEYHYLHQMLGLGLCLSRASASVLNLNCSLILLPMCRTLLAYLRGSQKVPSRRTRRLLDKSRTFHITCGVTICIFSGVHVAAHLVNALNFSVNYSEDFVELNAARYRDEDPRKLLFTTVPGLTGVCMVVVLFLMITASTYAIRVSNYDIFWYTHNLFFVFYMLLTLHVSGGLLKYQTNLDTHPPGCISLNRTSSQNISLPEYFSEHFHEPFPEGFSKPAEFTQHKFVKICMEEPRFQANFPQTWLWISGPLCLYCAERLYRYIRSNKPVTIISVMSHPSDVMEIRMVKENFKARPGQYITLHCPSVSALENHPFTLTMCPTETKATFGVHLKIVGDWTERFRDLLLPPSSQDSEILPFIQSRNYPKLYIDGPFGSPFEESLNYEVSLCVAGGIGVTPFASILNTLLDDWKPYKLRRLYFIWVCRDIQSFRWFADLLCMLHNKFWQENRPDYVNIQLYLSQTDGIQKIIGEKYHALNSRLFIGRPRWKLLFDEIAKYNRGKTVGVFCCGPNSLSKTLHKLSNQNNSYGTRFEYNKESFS

[10] = target: NADPH oxidase 5 (Homo sapiens) (UniProt Q96PH1); test: compounds shifting NOX5 Amplex Red fluorescence – cell-based, HEK293-NOX5, NOX inhibitor project, primary screen (AID 1161); settings: HEK293-NOX5, ionomycin, 45 min, higher = more signal
Sequence of NADPH oxidase 5 (Homo sapiens) (Q96PH1 whole entry, looked up): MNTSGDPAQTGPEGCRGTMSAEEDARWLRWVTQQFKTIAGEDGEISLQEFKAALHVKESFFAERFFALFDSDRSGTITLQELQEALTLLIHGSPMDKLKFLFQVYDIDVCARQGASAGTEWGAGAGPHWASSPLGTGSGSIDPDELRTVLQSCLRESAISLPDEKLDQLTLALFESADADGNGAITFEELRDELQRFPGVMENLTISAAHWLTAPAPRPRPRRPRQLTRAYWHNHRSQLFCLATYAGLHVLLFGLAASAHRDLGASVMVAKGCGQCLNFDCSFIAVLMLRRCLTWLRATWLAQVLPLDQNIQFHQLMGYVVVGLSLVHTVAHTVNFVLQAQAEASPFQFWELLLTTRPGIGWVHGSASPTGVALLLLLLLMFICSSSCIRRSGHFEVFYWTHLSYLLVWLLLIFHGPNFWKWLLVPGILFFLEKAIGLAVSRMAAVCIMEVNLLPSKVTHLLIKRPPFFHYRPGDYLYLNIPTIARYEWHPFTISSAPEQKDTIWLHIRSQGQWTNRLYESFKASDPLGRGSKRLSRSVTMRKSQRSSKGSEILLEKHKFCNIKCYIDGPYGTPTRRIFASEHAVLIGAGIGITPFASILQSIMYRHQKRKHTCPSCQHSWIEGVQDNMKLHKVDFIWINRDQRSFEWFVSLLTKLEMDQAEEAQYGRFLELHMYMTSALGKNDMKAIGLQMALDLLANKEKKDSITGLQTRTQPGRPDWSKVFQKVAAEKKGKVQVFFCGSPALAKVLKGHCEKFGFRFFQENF

[11] = compound effects on lung adenocarcinoma cell viability – A549, calcein-AM fluorescence, 48 h, basal, profiling panel (AID 1162); settings: higher = more signal; further: test concentration not given here
[12] = compound effects on differentiated 3T3-L1 adipocyte viability – cell-based, 3T3-L1 adipocytes, calcein-AM fluorescence, 48 h, basal, profiling panel (AID 1163); settings: 3T3-L1 adipocytes viability, higher = more signal; further: test concentration not given here
[13] = compound effects on hepatocellular carcinoma cell viability – HepG2, calcein-AM fluorescence, 48 h, basal, profiling panel (AID 1164); settings: higher = more signal; further: test concentration not given here
[14] = compound effects on multiple myeloma cell viability – MM1S, calcein-AM fluorescence, 48 h, basal, profiling panel (AID 1165); settings: higher = more signal;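 further: viability of MM1S multiple myeloma cells under basal unstimulated conditions; test concentration not given here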
[15] = calcein-AM signal in unstimulated myeloma cells – cell-based, calcein-AM fluorescence, 48 h, PK04 Diversity Set, profiling panel (AID 1166); settings: RPMI8226 myeloma viability, higher = more signal;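 further: cells grown under basal conditions without added stimulus; test concentration not given here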
[16] = JC-1 mitochondrial signal, unstimulated HepG2 cells – cell-based, JC-1 fluorescence, 24 h, 100 nL compound, profiling panel (AID 1167); settings: HepG2 mitochondrial potential, higher = more signal; further: test concentration not given here
[17] = JC-1 mitochondrial signal, unstimulated adipocytes – cell-based, JC-1 fluorescence, 3T3-L1 adipocytes, 24 h, 100 nL compound, profiling panel (AID 1168); settings: JC-1 mitochondrial fluorescence, higher = more signal, called active from +8 up or from −8 down; further: test concentration not given here
[18] = JC-1 mitochondrial signal, unstimulated myeloma cells – cell-based, JC-1 fluorescence, RPMI8226, 24 h, 100 nL compound, profiling panel (AID 1169); settings: JC-1 mitochondrial potential fluorescence, higher = more signal; further: test concentration not given here
[19] = JC-1 mitochondrial signal, unstimulated MM1S myeloma – cell-based, JC-1 fluorescence, 24 h, 100 nL compound, profiling panel (AID 1170); settings: MM1S mitochondrial potential, higher = more signal; further: test concentration not given here
[20] = resazurin metabolic signal in A549 cells – cell-based, resazurin fluorescence, 24 h, PK04 Diversity Set, profiling panel (AID 1171); settings: A549 viability, higher = more signal, called active from +8 up or from −8 down; further: test concentration not given here

Row | Structure (SMILES) | z-score [1] | composite z-score [2] | z-score [3] | z-score [4] | z-score [5] | z-score [6] | z-score [7] | z-score [8] | z-score [9] | z-score [10] | z-score [11] | z-score [12] | z-score [13] | z-score [14] | z-score [15] | z-score [16] | z-score [17] | z-score [18] | z-score [19] | z-score [20]
1 | CCCCCN1CC=CC23O[C@@H]4C=CCOC(=O)[C@@H]4[C@H]2C(=O)N(C(C)CO)[C@@H]3C1=O (stereo not given in full) | -0.0744 (inactive) | -0.103 | 0.59 (inactive) | 0.531 (inactive) | 0.136 (inactive) | 0.0638 (inactive) | 1.43 | 0.503 (inactive) | 0.306 (inactive) | 0.938 | -0.33 | -0.093 | -0.177 | -0.425 | -0.0937 | -0.714 | 0.282 (inactive) | -0.704 | -0.212 | 0.0264 (inactive)
2 | COCCCNC(=O)[C@]1(Cc2ccccc2)N=C(c2ccc(OCCCO)cc2)O[C@@H]1c1ccccc1CN=[N+]=[N-] | 1.41 (inactive) | 0.401 | 27.1 (active) | 18.1 (active) | 1.44 (inactive) | 2.62 (inactive) | 2.35 | -0.158 (inactive) | 1.26 (inactive) | 2.44 | 1.16 | 0.52 | 1.57 | -0.488 | -2.52 | 2.15 | -0.0892 (inactive) | -0.985 | -0.712 | -1.43 (inactive)
3 | O=C(NCc1ccccc1)[C@@H]1c2ccccc2C(=O)N(C2Cc3ccccc3C2)[C@H]1c1ccc(CO)cc1 | -1.25 (inactive) | 0.315 | 3.46 (inactive) | -0.627 (inactive) | -0.0549 (inactive) | 0.353 (inactive) | -0.543 | -0.0422 (inactive) | -1.3 (inactive) | -1.41 | 0.365 | 0.363 | 0.291 | 0.0344 | -1.3 | 1.52 | -0.508 (inactive) | 0.0926 | 0.458 | 0.791 (inactive)
4 | CN1C(=O)C2C=CC(C(O)C=Cc3ccc([N+](=O)[O-])cc3)N(Nc3ccccc3)C2C1=O (stereo not given) | -1.84 (inactive) | -0.139 | 6.52 (inactive) | 1.48 (inactive) | 0.86 (inactive) | 1.32 (inactive) | -1.05 | -1.57 (inactive) | -3.82 (inactive) | -2.44 | -0.598 | -1.6 | -0.432 | -0.655 | -0.997 | -1.53 | -1.48 (inactive) | -0.634 | -0.681 | -0.408 (inactive)
5 | O=C1C2C=CC(C(O)COCc3ccccc3)N(Nc3ccc([N+](=O)[O-])cc3)C2C(=O)N1c1ccccc1 (stereo not given) | 0.383 (inactive) | 0.447 | 9.2 (active) | 0.581 (inactive) | -0.214 (inactive) | -0.809 (inactive) | 0.213 | -0.51 (inactive) | -0.338 (inactive) | 0.629 | -0.26 | 0.619 | -0.617 | -0.105 | -0.0326 | -1.26 | -1.67 (inactive) | -0.25 | -1.01 | 0.315 (inactive)
6 | C=CCNC(=O)[C@H]1[C@@H]2C(=O)O[C@@H](c3ccccc3)[C@@H](c3ccccc3)N2[C@@H](c2ccc(OCCO)cc2)[C@]12C(=O)Nc1ccc(C#CCC(C(=O)OC)C(=O)OC)cc12 | -0.283 (inactive) | 0.128 | 3.01 (inactive) | 0.664 (inactive) | -0.291 (inactive) | 0.117 (inactive) | -0.602 | 1.48 (inactive) | 1.21 (inactive) | 0.45 | -0.505 | 0.208 | 0.349 | -1.46 | -3.36 | -0.232 | 0.97 (inactive) | -0.817 | -1.12 | 0.149 (inactive)
7 | CCOC(=O)C[C@H]1[C@H](OC(=O)c2ccc(-c3ccccc3)cc2)[C@@H](NC(=O)c2ccccc2)c2cc(OCCCO)ccc2N1C(=O)c1ccc2ccccc2n1 | -0.734 (inactive) | 0.119 | 2.19 (inactive) | -0.0981 (inactive) | -0.735 (inactive) | -0.11 (inactive) | -0.488 | 0.0548 (inactive) | 1.41 (inactive) | 1.81 | -0.208 | -0.0559 | 0.261 | -0.936 | -0.617 | 0.0102 | -0.811 (inactive) | 0.939 | -0.386 | -0.264 (inactive)
8 | Cc1ccc(S[C@]2(C(=O)O)CC(=O)N(C(C)C)[C@@H]2c2ccc(CO)cc2)cc1 | 1.99 (inactive) | -0.668 | 1.05 (inactive) | -0.354 (inactive) | -1.28 (inactive) | -0.951 (inactive) | 2.66 | 0.149 (inactive) | -0.716 (inactive) | -0.877 | 0.716 | 1.07 | 1.19 | 0.266 | 0.535 | 1.36 | -0.285 (inactive) | 0.00862 | -0.317 | -0.831 (inactive)
9 | [N-]=[N+]=Nc1ccccc1C[C@@]1(C(=O)N2CCCCC2)N=C(c2ccc(OCCCO)cc2)O[C@@H]1c1ccccc1 | 2.42 (inactive) | 0.0227 | 26.6 (active) | 18.4 (active) | 2.78 (inactive) | 2.31 (inactive) | 0.159 | -0.0547 (inactive) | 0.951 (inactive) | -1.31 | 0.93 | 0.699 | 1.02 | -2.38 | -4.45 | 0.819 | 0.883 (inactive) | -1.19 | 0.992 | 1.41 (inactive)

Source: PubChem BioAssay
